Experimental data reported in PubChem BioAssay (Tox21).
Values joined by “and” are separate entries in the source; they are usually repeats but may differ in a detail not shown here. Equal entries are not always repeated. Results filed as inconclusive are left out. A structure can be active in one record and inactive in another. Active and inactive are the calls of the source. Unless noted, calls come from the whole dose curve; as a rule, active = well fitted curve in the direction sought with a large enough effect in the repeat runs; inconclusive = weak or mixed curves; inactive = no such curve, though single readings can be large; an effect the other way counts as inactive or inconclusive.

Tests used:
[1] = biological target: Progesterone receptor (Homo sapiens) (UniProt P06401); test: qHTS assay to identify small molecule agonists of the progesterone receptor (PR) signaling pathway (AID 1346784; calls by dose curve; note: nearly all actives have a fitted effect of over 30% in size)
Sequence of Progesterone receptor (Homo sapiens) (P06401 whole entry, looked up): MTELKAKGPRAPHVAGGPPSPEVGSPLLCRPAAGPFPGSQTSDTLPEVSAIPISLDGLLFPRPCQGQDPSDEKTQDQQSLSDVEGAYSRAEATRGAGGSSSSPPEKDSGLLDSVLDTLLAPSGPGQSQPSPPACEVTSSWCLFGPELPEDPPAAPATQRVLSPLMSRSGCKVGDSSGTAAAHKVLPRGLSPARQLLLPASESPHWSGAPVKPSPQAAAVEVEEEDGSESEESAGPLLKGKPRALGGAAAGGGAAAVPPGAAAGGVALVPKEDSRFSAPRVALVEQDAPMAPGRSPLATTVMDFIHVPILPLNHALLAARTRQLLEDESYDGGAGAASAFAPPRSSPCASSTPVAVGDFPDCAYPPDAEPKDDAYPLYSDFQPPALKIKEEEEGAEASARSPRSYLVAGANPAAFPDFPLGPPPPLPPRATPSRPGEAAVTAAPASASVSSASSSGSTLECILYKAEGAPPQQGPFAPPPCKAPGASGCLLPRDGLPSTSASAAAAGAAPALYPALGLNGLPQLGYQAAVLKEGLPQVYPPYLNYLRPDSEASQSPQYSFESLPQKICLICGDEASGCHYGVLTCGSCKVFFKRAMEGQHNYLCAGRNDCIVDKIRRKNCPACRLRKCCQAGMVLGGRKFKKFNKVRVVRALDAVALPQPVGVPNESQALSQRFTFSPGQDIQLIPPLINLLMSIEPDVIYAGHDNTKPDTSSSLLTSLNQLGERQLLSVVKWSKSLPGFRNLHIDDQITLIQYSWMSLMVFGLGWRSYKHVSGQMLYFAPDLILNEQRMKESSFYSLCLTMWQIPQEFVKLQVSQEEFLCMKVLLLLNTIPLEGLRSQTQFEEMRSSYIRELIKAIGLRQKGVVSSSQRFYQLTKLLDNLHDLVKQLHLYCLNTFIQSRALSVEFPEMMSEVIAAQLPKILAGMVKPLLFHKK
Summary of the method: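 Compounds were tested for PR agonism in HEK 293T cells bearing a beta-lactamase gene under UAS control. Treatment lasted 16 hr at 37C; signal came from fluorescence of a FRET substrate.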

[2] = biological target: Progesterone receptor (Homo sapiens) (UniProt P06401); test: qHTS assay to identify small molecule antagonists of the progesterone receptor (PR) signaling pathway (AID 1346795; active = well fitted inhibition curve with a large enough effect in the signal ratio in the repeat runs, not every such curve was filed as active; the % refers to the signal ratio)
Summary of the method: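 In HEK293T cells bearing the PR-UAS-bla reporter, compound effects on promegestone-driven (1 nM) beta-lactamase expression are assessed after 16 hr using a fluorescent FRET substrate incubated 2 hr at room temperature.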

[3] = qHTS assay to identify small molecule agonists of the progesterone receptor (PR) signaling pathway - cell viability counter screen (AID 1346799; calls by dose curve; note: nearly all actives have a fitted effect of over 45% in size; note: potency is the fitted concentration of half-maximal effect)
Summary of the method: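 Here, 3,000 PR-UAS-bla HEK293T cells per well were treated with compounds for 16 hr after a 6 hr preincubation at 37C and 5% CO2; cell viability is the CellTiter-Glo luminescence signal.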

[4] = qHTS assay to identify small molecule antagonists of the TGF-beta/Smad signaling pathway - cell viability counter screen (AID 1346824); note: nearly all actives have a fitted effect of over 50% in size; note: potency is the fitted concentration of half-maximal effect
Summary of the method: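 SBE-bla HEK 293T cells, incubated overnight, then compound plus 0.25 ng/mL TGF-beta1 (stock added) for 5 hr at 37 C. Viability was read in the same wells by CellTiter-Glo luminescence after 30 min at room temperature.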

[5] = qHTS assay to identify small molecule agonists of the TGF-beta/Smad signaling pathway - cell viability counter screen (AID 1346829); note: nearly all actives have a fitted effect of over 45% in size; note: potency is the fitted concentration of half-maximal effect; for activity change, negative = cytotoxicity: top concentration of the series differs between compounds
Summary of the method: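 In parallel with the Smad reporter read, viability of HEK 293T cells stably carrying SBE-bla is quantified by ATP luminescence following 5 hr compound treatment.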

[6] = biological target: Thyrotropin-releasing hormone receptor (Homo sapiens) (UniProt P34981); test: qHTS assay to identify small molecule antagonists of the thyrotropin-releasing hormone receptor (TRHR) signaling pathway (AID 1346877; active = well fitted inhibition curve with a large enough effect in the repeat runs, not every such curve was filed as active; note: potency is the fitted concentration of half-maximal effect)
Sequence of Thyrotropin-releasing hormone receptor (Homo sapiens) (P34981 whole entry, looked up): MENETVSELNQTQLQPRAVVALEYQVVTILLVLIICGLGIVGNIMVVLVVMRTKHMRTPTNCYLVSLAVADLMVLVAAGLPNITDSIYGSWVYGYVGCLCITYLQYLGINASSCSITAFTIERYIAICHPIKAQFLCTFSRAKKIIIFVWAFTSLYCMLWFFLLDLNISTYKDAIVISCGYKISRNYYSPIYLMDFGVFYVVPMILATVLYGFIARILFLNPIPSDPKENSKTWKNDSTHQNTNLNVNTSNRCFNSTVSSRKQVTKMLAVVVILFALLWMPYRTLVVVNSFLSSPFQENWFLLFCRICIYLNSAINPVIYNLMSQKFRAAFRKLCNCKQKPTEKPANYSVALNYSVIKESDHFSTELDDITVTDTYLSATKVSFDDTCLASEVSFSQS
Summary of the method: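 HEK293/TRHR cells, 18 h, 37 °C; Ca2+ dye 2 h; cpd 5 min RT; TRH 1 nM final; fluorescence read 3 min, 1 s intervals; 15 concs, triplicate.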

[7] = biological target: Thyrotropin-releasing hormone receptor (Homo sapiens) (UniProt P34981); test: qHTS assay to identify small molecule agonists of the thyrotropin-releasing hormone receptor (TRHR) signaling pathway (AID 1346891; calls by dose curve; note: series mostly up to about 58 µM)
Summary of the method: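 Screening of agonists relied on calcium signalling in HEK293 cells expressing human TRHR: dye loading 2 h at 37 °C preceded compound addition and a 3-min fluorescence time course.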

[8] = Human pregnane X receptor (PXR) small molecule agonists, qHTS cell viability counter screen (AID 1346977); note: nearly all actives have a fitted effect of over 50% in size; note: potency is the fitted concentration of half-maximal effect
Summary of the method: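 Tox21 qHTS format; PXR-Luc HepG2, 2,000/well, charcoal-stripped FBS 5%. Cpd exposure 24hr. Read: CellTiter-Fluor fluorescence, multiplexed with luciferase.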

[9] = Caspase-3/7 induction in CHO-K1 cells by small molecules, qHTS cell viability counter screen (AID 1346979); note: nearly all actives have a fitted effect of over 35% in size; note: potency is the fitted concentration of half-maximal effect
Summary of the method: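 CellTiter-Fluor viability check, qHTS format: wild-type CHO-K1, 16hr compound treatment, 1hr reagent incubation, fluorescence read.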

[10] = Caspase-3/7 induction in CHO-K1 cells by small molecules, qHTS assay (AID 1346980); note: nearly all actives have a fitted effect of over 15% in size; note: potency is the fitted concentration of half-maximal effect
Summary of the method: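 Wild-type CHO-K1 cells exposed to compounds for 17hr at 37 C, 5% CO2. Caspase-3/7 activity then measured by Caspase-Glo 3/7 luminescence after 30min at room temperature.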

[11] = Caspase-3/7 induction in HepG2 cells by small molecules, qHTS cell viability counter screen (AID 1346981); note: nearly all actives have a fitted effect of over 30% in size; note: potency is the fitted concentration of half-maximal effect; for activity change, negative = cytotoxicity: series mostly up to about 92 µM
Summary of the method: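 Fluorescence read-out of live-cell protease activity (CellTiter-Fluor) after 1 hr with reagent. This was measured in the same wells as the caspase-3/7 luminescence, on HepG2 cells exposed to DMSO-dissolved compounds for 16 hr at 37 C.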

[12] = biological target: Nuclear receptor subfamily 1 group I member 2 (Homo sapiens) (UniProt O75469); test: Human pregnane X receptor (PXR) small molecule agonists, qHTS assay (AID 1346982); note: nearly all actives have a fitted effect of over 35% in size; note: potency is the fitted concentration of half-maximal effect
Sequence of Nuclear receptor subfamily 1 group I member 2 (Homo sapiens) (O75469 whole entry, looked up): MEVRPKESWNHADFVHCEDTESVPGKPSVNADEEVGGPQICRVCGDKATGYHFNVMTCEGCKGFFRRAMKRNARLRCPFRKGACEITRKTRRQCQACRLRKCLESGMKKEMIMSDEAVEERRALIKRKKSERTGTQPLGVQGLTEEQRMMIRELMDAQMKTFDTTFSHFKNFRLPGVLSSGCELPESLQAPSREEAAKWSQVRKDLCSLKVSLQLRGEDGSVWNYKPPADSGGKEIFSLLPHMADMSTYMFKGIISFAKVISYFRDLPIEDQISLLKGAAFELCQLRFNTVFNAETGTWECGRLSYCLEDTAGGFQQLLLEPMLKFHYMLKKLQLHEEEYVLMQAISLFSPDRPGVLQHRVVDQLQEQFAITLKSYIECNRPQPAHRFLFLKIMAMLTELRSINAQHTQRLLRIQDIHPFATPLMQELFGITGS
Summary of the method: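 HepG2 PXR-Luc reporter line, 5% charcoal-stripped FBS; 5 hr pre-incubation, compound (DMSO) 24 hr at 37 C/5% CO2; ONE-Glo 30 min RT; luminescence read-out.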

[13] = biological target: Cytochrome P450 2D6 (Homo sapiens) (UniProt P10635); test: Cytochrome P450 Family 2 Subfamily D Member 6 (CYP2D6) small molecule antagonists: luciferase reporter qHTS assay (AID 1671196); note: nearly all actives have a fitted effect of over 50% in size; note: potency is the fitted concentration of half-maximal effect; for activity change, negative = inhibition: series mostly up to about 120 µM
Sequence of Cytochrome P450 2D6 (Homo sapiens) (P10635 whole entry, looked up): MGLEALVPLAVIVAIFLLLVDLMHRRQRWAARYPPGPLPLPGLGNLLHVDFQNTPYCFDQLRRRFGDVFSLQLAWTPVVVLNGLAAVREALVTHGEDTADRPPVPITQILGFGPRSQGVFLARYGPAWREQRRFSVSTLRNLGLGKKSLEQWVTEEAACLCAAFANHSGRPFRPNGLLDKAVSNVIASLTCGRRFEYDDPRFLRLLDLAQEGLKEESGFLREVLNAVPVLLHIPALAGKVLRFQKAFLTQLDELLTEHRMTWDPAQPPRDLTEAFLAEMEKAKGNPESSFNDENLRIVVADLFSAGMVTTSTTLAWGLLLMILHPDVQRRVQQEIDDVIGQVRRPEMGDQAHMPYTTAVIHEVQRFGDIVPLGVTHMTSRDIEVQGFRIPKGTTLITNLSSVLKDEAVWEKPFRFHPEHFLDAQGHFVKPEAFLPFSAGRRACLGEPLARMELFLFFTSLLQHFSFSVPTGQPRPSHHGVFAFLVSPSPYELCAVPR
Summary of the method: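 Luminogenic proluciferin substrate, CYP2D6 enzyme; 10 min RT preincubation with compound, NADPH regeneration system added, 1 h RT. Stop/detection reagent, 20 min RT, luminescence read (RLU). Signal proportional to CYP activity.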

[14] = qHTS assay to identify small molecule antagonists of the progesterone receptor (PR) signaling pathway - cell viability counter screen (AID 1346798); note: nearly all actives have a fitted effect of over 50% in size; note: potency is the fitted concentration of half-maximal effect; for activity change, negative = cytotoxicity: series mostly up to about 92 µM
Summary of the method: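 Following a 4 hr attachment, PR-UAS-bla HEK293T cells in charcoal-stripped FBS medium were exposed to compounds with R5020 for 16 hr; CellTiter-Glo was added and luminescence read after 30 min at room temperature.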

[15] = Caspase-3/7 induction in HepG2 cells by small molecules, qHTS assay (AID 1346978); note: nearly all actives have a fitted effect of over 15% in size; note: potency is the fitted concentration of half-maximal effect
Summary of the method: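 Wild-type HepG2 cells, 2,000/well, settled 5 hr at 37 C and 5% CO2, then compound-treated for 17 hr; caspase-3/7 activity read by luminescent Caspase-Glo 3/7 after 30 min at room temperature.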

[16] = qHTS assay to identify small molecule agonists of the TGF-beta/Smad signaling pathway (AID 1346859; active = well fitted activation curve with a large enough effect in the signal ratio in the repeat runs, not every such curve was filed as active; the % refers to the signal ratio; note: series mostly up to about 77 µM)
Summary of the method: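 Each well held 4,000 SBE-bla HEK 293T cells incubated overnight before compound addition; 5 hr later the cleavable FRET substrate went on for 2 hr at room temperature, and fluorescence was read at two emissions.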

[17] = biological target: Nuclear receptor subfamily 1 group I member 2 (Rattus norvegicus) (UniProt Q9R1A7); test: Rat pregnane X receptor (rPXR) activation by small molecules, qHTS assay (AID 1346983); conditions: rPXR luciferase reporter cells, One-Glo luminescence, 24 h; stronger effect = higher value; note: nearly all actives have a fitted effect of over 20% in size
Sequence of Nuclear receptor subfamily 1 group I member 2 (Rattus norvegicus) (Q9R1A7 whole entry, looked up): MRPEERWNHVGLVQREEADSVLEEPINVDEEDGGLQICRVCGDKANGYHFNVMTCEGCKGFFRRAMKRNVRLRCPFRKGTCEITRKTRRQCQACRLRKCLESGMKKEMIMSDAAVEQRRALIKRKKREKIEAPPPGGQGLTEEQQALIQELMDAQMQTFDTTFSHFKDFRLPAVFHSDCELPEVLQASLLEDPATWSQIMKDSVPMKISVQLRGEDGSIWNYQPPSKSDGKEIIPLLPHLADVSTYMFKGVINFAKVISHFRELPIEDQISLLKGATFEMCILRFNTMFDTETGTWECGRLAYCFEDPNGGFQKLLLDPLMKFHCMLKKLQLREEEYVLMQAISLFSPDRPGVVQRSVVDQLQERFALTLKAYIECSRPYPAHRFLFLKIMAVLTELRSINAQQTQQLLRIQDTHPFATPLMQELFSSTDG
Summary of the method: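 Cell-based rPXR activation assay: rPXR cells, 2,000 per well, rested 5hr at 37 C, then exposed to compounds in DMSO for 24 hr at 37 C. Luciferase activity read by One-Glo luminescence after 30 min at room temperature.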

[18] = biological target: Nuclear receptor subfamily 1 group I member 2 (Homo sapiens) (UniProt O75469); test: Human pregnane X receptor (PXR) activation by small molecules, qHTS assay (AID 1346985); note: nearly all actives have a fitted effect of over 40% in size; note: potency is the fitted concentration of half-maximal effect
Summary of the method: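 DPX-2 cells (HepG2 co-transfected with a PXR response element and a CYP3A4-promoter luciferase construct) were seeded at 2,000 per well, rested 5 hr at 37C, then exposed to DMSO-dissolved compounds for 24 hr. Activation was read as luciferase luminescence.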

[19] = biological target: Nuclear receptor subfamily 1 group I member 2 (Homo sapiens) (UniProt O75469); test: CYP3A4 induction through human pregnane X receptor (PXR) by small molecules, qHTS assay (AID 1346984); note: nearly all actives have a fitted effect of over 40% in size
Summary of the method: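 HepG2-derived DPX-2 line carrying PXR plus a CYP3A4-promoter luciferase reporter; cells plated 5 hr, compound-exposed 24 hr at 37C. CYP3A4 activity probed with 3uM (final) Luciferin-IPA for 3hr, then luciferase read after One-Glo.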
% is set by controls: 0 for no effect and ±100 for the full control effect.

Cc1scc2c1N(C(=O)CN1CCN(C)CC1)c1ccccc1NC2=O
inactive: Potency [1] | Potency [2] | Potency [3] | Potency [4] | Potency [5] | Potency [6] | Potency [7] | Potency [8] | Potency [9] | Potency [10] | Potency [11] | Potency [12] | Potency [13]

CCCCCCCCCCCCCC[P+](CCCC)(CCCC)CCCC
active: Potency [14] 30.5 µM and 54.5 µM | Potency [3] 30.5 µM | Potency [4] 10.9 µM and 27.5 µM | Potency [5] 54.9 µM | Potency [8] 6.31 µM and 13.7 µM | Potency [15] 48.6 µM | Potency [9] 2.42 µM and 7.7 µM | Potency [11] 54.2 µM | Potency [12] 2.16 µM and 6.86 µM | Potency [13] 223 nM and 399 nM
inactive: Potency [6] | Potency [7] | Potency [10]

Cc1cc(Cc2cc(C)cc(C(C)(C)C)c2O)c(O)c(C(C)(C)C)c1
active: Potency [14] 43.5 µM and 48.6 µM | Potency [3] 27.4 µM | Potency [4] 49.2 µM and 54.9 µM | Potency [5] 43.9 µM and 54.9 µM | Potency [8] 39.8 µM and 61.1 µM | Potency [15] 61.4 µM | Potency [9] 27.4 µM and 54.5 µM | Potency [10] 27.4 µM and 61.1 µM | Potency [11] 61.4 µM and 61.1 µM | Potency [12] 24.5 µM and 386 nM
inactive: Potency [6] | Potency [7] | Potency [13]

CN(C)c1ccc(C(=C2C=CC(=[N+](C)C)C=C2)c2ccccc2)cc1
inactive: Potency [1] | outcome [16] | Potency [7] | max activation [17] 11.8% | Potency [18]
26.9 µM (active) and inactive: Potency [6]
active: Potency [14] 8.63 µM and 6.68 µM and 7.5 µM | Potency [3] 9.69 µM and 7.5 µM and 8.41 µM | Potency [4] 8.49 µM [middle of 4 runs] | Potency [5] 8.49 µM [middle of 4 runs] | Potency [8] 2.37 µM [middle of 4 runs] | Potency [15] 4.33 µM and 5.31 µM and 5.96 µM | Potency [9] 596 nM [middle of 4 runs] | Potency [11] 19.3 µM and 13.3 µM and 23.7 µM | Potency [12] 1.72 µM and 2.11 µM and 1.33 µM | Potency [13] 7.97 µM and 13.8 µM and 15.5 µM

CN(C)c1ccc2nc3ccc(=[N+](C)C)cc-3sc2c1
active: Potency [8] 1.86 µM and 9.69 µM and 10.6 µM | Potency [9] 5.87 µM and 24.3 µM and 5.96 µM | Potency [11] 10.4 µM and 27.3 µM and 23.7 µM | Potency [18] 3.16 µM
inactive: Potency [1] | Potency [3] | Potency [4] | Potency [5] | outcome [16] | Potency [6] | Potency [7] | Potency [12] | max activation [17] -8.38% | Potency [19]

O=C(O)c1cn(-c2ccc(F)cc2)c2cc(N3CCNCC3)c(F)cc2c1=O
inactive: Potency [1] | activity change, negative = inhibition [2] 13.8% [at 18.9 µM] | Potency [14] | activity change, negative = cytotoxicity [3] 10.6% [at 19 µM] | Potency [4] | Potency [5] | Potency [8] | Potency [9] | Potency [10] | Potency [11] | max activation [17] -0.0913% | Potency [13]

CCOc1ccc2c(c1)C(C)=CC(C)(C)N2
active: Potency [12] 60.8 µM and 54.5 µM | Potency [13] 11.2 µM and 10 µM
inactive: Potency [1] | Potency [14] | Potency [3] | Potency [4] | Potency [5] | Potency [6] | Potency [7] | Potency [8] | Potency [15] | Potency [11]
